Screening results deposited in PubChem BioAssay by Buhrlage Lab, Dana-Farber Cancer Institute and Novartis Institutes for BioMedical Research (Cambridge, Mass).
USP17 block: inhibitors of human USP17 deubiquitinase | A8MUK1 | purified USP17, Ub-rhodamine cleavage fluorescence, 3 h | inhibition, % at 50 µM | actives 6.5% (n = 47,000) | AID 1645855
USP30 block: human USP30 deubiquitinase inhibition; actives 5.3% (n = 47,000); Q70CQ3; purified USP30, Ub-rhodamine cleavage fluorescence; inhibition, % at 25 µM
USP7 block: blocks human USP7 ubiquitin-rhodamine cleavage; Q93009; purified USP7, Ub-rhodamine cleavage fluorescence; inhibition, % at 20 µM; actives 0.3% (n = 47,000); AID 1645854
USP8 inh: human USP8 deubiquitinase inhibition | purified USP8, Ub-rhodamine cleavage fluorescence, 30 min | inhibition, % at 20 µM | actives 4.2% (n = 47,000) | AID 1645853
Target sequence (P40818 whole entry, looked up): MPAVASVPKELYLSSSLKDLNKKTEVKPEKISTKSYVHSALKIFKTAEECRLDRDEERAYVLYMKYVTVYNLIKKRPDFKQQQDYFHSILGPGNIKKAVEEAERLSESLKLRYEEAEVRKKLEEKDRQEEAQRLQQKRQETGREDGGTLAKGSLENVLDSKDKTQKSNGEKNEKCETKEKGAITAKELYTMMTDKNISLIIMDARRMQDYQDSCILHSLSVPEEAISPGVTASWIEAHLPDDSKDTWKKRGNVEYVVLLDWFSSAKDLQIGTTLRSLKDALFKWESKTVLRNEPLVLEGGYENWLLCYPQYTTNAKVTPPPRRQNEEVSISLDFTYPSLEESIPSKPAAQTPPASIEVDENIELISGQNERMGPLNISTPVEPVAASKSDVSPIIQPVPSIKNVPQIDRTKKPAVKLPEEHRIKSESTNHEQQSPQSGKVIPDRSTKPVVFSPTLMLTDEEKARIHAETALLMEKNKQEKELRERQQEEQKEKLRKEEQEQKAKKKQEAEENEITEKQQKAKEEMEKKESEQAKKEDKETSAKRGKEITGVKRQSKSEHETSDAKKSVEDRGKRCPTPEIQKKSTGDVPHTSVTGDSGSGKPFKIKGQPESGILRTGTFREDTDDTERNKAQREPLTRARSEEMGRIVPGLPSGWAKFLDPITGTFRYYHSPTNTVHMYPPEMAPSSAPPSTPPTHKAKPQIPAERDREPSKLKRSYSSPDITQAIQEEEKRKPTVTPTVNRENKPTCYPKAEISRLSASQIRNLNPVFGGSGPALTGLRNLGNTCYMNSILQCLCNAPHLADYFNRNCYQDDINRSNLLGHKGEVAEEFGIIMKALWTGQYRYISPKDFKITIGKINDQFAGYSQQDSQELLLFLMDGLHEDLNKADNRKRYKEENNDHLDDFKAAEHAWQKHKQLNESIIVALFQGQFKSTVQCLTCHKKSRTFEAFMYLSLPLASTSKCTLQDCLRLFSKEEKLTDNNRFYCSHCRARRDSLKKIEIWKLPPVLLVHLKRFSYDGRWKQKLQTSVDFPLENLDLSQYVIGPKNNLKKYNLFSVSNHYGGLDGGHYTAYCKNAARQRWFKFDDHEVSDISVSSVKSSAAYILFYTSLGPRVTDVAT
USP10 block: blocks human USP10 ubiquitin-rhodamine cleavage | Q14694 | purified USP10, Ub-rhodamine fluorescence, 60 min | inhibition, % at 20 µM | actives 1.1% (n = 47,000)
UCHL1 block: human UCHL1 deubiquitinase inhibition. P09936. purified UCHL1, Ub-rhodamine cleavage fluorescence. inhibition, % at 20 µM. actives 0.2% (n = 47,000). AID 1645859
* = called active by the depositor; / = no result given. Shown are actives, neighbours in structure and some others; about 13% of the full set was active somewhere. Rule as the data show it: active = inhibition above about 30%; inactive = the rest.

SMILES | USP17 block | USP30 block | USP7 block | USP8 inh | USP10 block | UCHL1 block
N#Cc1cccc(NC(=O)Cn2cccc2-c2nc(-c3ccccc3)no2)c1 | 31.0* | 13.1 | 10.9 | 31.0* | 18.4 | 1.6
Cc1sc2ccn(C)c(=O)c2c1C(=O)NC1CCCC1 | 61.8* | 3.2 | -9.5 | 93.7* | 13.4 | 1.2
COc1cccc(CNC(=O)c2ccccc2NC(=O)c2ccc(F)cc2)c1 | 7.0 | 40.7* | -15.0 | 0.6 | 9.0 | 5.1
COc1ccc(CC(=O)NCCC(c2ccccc2)c2ccccc2)cc1S(=O)(=O)N1CCOCC1 | 10.8 | 3.4 | 0.5 | 9.9 | -2.8 | 3.5
CC(C)(C)c1ccc(C(=O)NC2CCN(C(=O)c3ccc(Cl)cc3)CC2)cc1 | 16.2 | 18.8 | 6.2 | 25.3 | 4.0 | 0.9
Cc1ccc(NC(=O)COc2ccccc2-c2noc(-c3cccc(F)c3)n2)cc1 | 17.0 | 0.0 | 0.8 | 10.4 | -2.1 | -2.7
COc1ccc(NC(=O)CC(=O)c2ccc([N+](=O)[O-])cc2)cc1S(=O)(=O)Nc1ccc(Br)cc1 | 33.9* | 59.9* | 16.2 | 72.1* | 52.6* | 11.1
CN1C(=O)COc2ccc(NC(=O)c3cc(-c4ccccc4)on3)cc21 | 73.9* | 26.9 | 5.6 | -0.5 | 3.6 | 0.2
Cc1cc(Cl)ccc1OCC(=O)Nc1ncnc2sc3c(c12)CCCC3 | 25.7 | -50.8 | -8.9 | -9.0 | -1.3 | -3.7
COc1ccc(-c2nc3cnc(Br)cn3c2Nc2ccc3c(c2)OCO3)cc1 | -35.3 | -327.6 | -0.3 | 2.2 | -4.3 | -4.3
COc1ccc(NC(=O)C2CCN(C3=NS(=O)(=O)c4ccccc43)CC2)cc1 | 42.9* | 41.2* | 0.9 | 2.9 | 3.7 | 3.3
Cn1c(=O)cc(C(=O)Nc2ccc(OC(F)(F)F)cc2)[nH]c1=O | 7.0 | 8.4 | 0.0 | 4.3 | 1.5 | -0.6
COc1ccc(CN(C(=O)c2cc(-c3ccccc3)on2)C2CCS(=O)(=O)C2)cc1 (configuration not stated) | 17.7 | 10.5 | 1.8 | 10.6 | 7.6 | 3.3
Cc1ccc(Cn2c(C(=O)O)c(CNC3CCCC3)c3ccccc32)cc1 | -15.6 | 5.4 | -99.6 | -14.1 | -3.6 | -4.6
O=C(Nc1ccc(F)cc1)c1noc2c1CCc1sccc1-2 | 35.8* | 3.3 | 6.8 | -1.0 | 0.6 | 2.4
O=C(Nc1ccccc1)c1noc2c1CCc1sccc1-2 | 36.8* | 3.8 | 3.3 | 3.8 | 4.7 | 0.2
COc1ccc(-c2cc(C(F)F)n3ncc(C(=O)NCC4CCCO4)c3n2)cc1 (configuration not stated) | 33.5* | / | 2.1 | 0.1 | -3.8 | 2.7
COc1cc(NC(=O)CCC(=O)Nc2ccc3nc(N4CCOCC4)cc(C)c3c2)cc(OC)c1OC | 16.4 | 28.1 | 2.0 | 13.4 | 2.0 | 2.9
O=C1OC(C(=O)N2CCN(c3ccc(C(F)(F)F)cn3)CC2)Cc2ccccc21 (configuration not stated) | 42.5* | 13.9 | -7.3 | 3.0 | 3.6 | -3.3
COc1ccc(NC(=O)Nc2ccc(CCc3nc4ccccc4[nH]3)cc2)c(OC)c1 | 59.4* | 76.3* | 5.9 | 24.5 | 11.8 | 4.6
OC(/C=C/c1c[nH]c2ccccc12)C(F)(F)F (configuration not stated) | -11.6 | -63.4 | -7.2 | 10.1 | -2.4 | -0.5
CSc1cccc(NC2c3ccccc3C(=O)N2c2cccnc2)c1 (configuration not stated) | 1.3 | 17.3 | -6.4 | -10.4 | 2.9 | 3.4
COc1ccc(CNC(=O)CC[C@H]2CNC(=O)[C@@H]3[C@@H](CCN3Cc3csnn3)N2C)cc1 | -44.1 | -20.6 | -9.6 | -9.2 | -4.2 | -2.1
Fc1ccc(-c2nc(C3CC3)ncc2-c2nnnn2-c2ccccc2)cc1F | 15.1 | 30.4* | -1.1 | 22.5 | 4.8 | 4.8
CCN1CCc2nc(-c3ccccc3)n(CC(=O)N3CCOc4ccc(C)cc43)c(=O)c2C1 | 13.9 | -43.1 | 3.7 | 58.6* | -5.0 | 1.0
SMILES | USP17 block | USP30 block | USP7 block | USP8 inh | USP10 block | UCHL1 block
Cc1cccc(N2CCn3c2nc2c3c(=O)n(CCN3CCOCC3)c(=O)n2C)c1 | 5.3 | 37.5* | 3.9 | 1.5 | 1.8 | 1.6
Cc1nn(-c2nc3ccccc3[nH]2)c2c1C(c1cccc(F)c1)CC(=O)N2 (configuration not stated) | -1.8 | -3.6 | 0.0 | 19.5 | 14.2 | -2.2
Cc1ccc(-n2ccn3c(CCC(=O)NCc4ccc(F)cc4)nnc3c2=O)cc1C | -1.4 | 26.6 | 24.3 | 67.0* | 9.8 | 7.2
Cc1ccccc1NC(=O)c1c(C)sc2c(=O)n(C(C)C)cnc12 | 31.9* | -19.9 | -2.9 | -2.8 | -3.1 | 0.0
CN(CCCNC(=O)c1cccc2c1SCCC2=O)c1ccccc1 | 53.9* | -0.5 | -9.5 | 40.2* | -8.0 | 1.0
Cc1ccc(C)c(NC(=O)NCCc2cn(C)c3ncccc23)c1 | 36.7* | 18.4 | 2.2 | 14.1 | -1.1 | 2.8
O=C(COc1ccccc1-c1nnc(-c2ccccc2)o1)NCc1ccccc1F | 4.9 | -1.6 | 4.9 | 9.1 | 10.8 | -1.9
COc1ccc(C(=O)Nc2nc3n(n2)C(c2ccccc2)CC(=O)N3)cc1 (configuration not stated) | 72.7* | 35.3* | 7.9 | 75.9* | 17.5 | 3.0
Fc1ccc(NCc2nc3ccccc3n2Cc2ccccc2)cc1 | 14.3 | 42.5* | -166.1 | 19.9 | 8.8 | 7.9
COc1cccc(-c2noc(-c3nn(-c4ccc(Cl)cc4)c(=O)c4ccccc34)n2)c1 | 9.5 | -0.5 | 5.0 | 6.0 | 0.3 | -0.2
Cc1cc(C)cc(N(CCC(=O)Nc2ccc(N3CCOCC3)cc2)S(=O)(=O)c2ccc(Cl)cc2)c1 | 32.1* | 41.1* | 9.1 | 32.3* | 10.4 | 3.7
COc1ccc(CC(=O)Nc2ccccc2C(=O)Nc2ccc(OC)cc2)cc1 | -1.5 | -7.9 | 0.3 | 1.5 | -3.2 | 1.7
O=S(=O)(c1ccccc1)N1CCOCC1CCc1cnccn1 (configuration not stated) | -0.1 | -4.4 | 0.5 | 8.5 | 3.0 | 2.1
O=C(c1ccc(-c2cncnc2)nc1)N1CCN(c2ccc(F)cc2)CC1 | -1.9 | 4.3 | 5.3 | -4.8 | -0.3 | 2.6
COC(=O)c1sc2c(c1N)COC(C)(C)C2 | -4.5 | -2.1 | 0.0 | -2.3 | -0.5 | -0.7
CC(=O)Nc1cccc2c(C(=O)NCCN3CCCCC3)ccnc12 | -6.9 | -1.3 | 0.1 | -1.6 | 0.1 | 0.0
c1ccc(-c2n[nH]nc2CN2CCC3(CC2)Nc2ccccc2C2=NCCN23)cc1 | -13.7 | -64.1 | 2.7 | -6.9 | -2.3 | 0.9
CC1(C(=O)NCc2ccccc2)Cn2nc(-c3ccco3)cc2C(=O)N1c1ccc2c(c1)OCCO2 (configuration not stated) | -33.2 | -389.7 | 8.2 | 19.5 | -2.3 | -7.9
COc1ccnc2c1c(=O)n(CC(=O)NCc1ccccc1Cl)c(=O)n2C | 12.8 | 41.5* | 0.1 | -0.3 | -5.4 | -5.1
Cc1nn(-c2nc3ccccc3[nH]2)c2c1C(c1ccccc1Cl)CC(=O)N2 (configuration not stated) | -0.7 | 0.5 | 5.6 | 51.5* | 10.3 | -4.8
